Calls of active or inactive are those of the source.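 Rule for the calls: active = GFP response above 150% of the DMSO level; inconclusive = fewer than 70 events counted for a yeast strain; inactive = the rest.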
assay: yeast AGP1-GFP fluorescence change, single-dose – cell-based, flow cytometry, S. cerevisiae, cherry picks, confirmation (AID 2273);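 note: median GFP channel fluorescence over the whole cell population gate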; settings: S. cerevisiae AGP1-GFP strain, 3 h, at 10 µM

GFP response, % of DMSO, inactive:
Cc1ccc(C(=O)NNC(=S)NC(=O)COc2ccccc2)cc1 134%, O=C(OCc1cc(Cl)ccc1OC(F)F)c1ccc([N+](=O)[O-])o1 95.7%, O=C(OCCOc1ccccc1)c1n[nH]c2ccccc12 102%, O=C1C=CC(=O)N1c1ccc(Sc2ccc([N+](=O)[O-])cc2)cc1 106%, CCn1c(=O)c(C(=O)Nc2ccsc2C(=O)OC)c(O)c2ccccc21 103%, COCC(=O)Nc1cc([N+](=O)[O-])ccc1C 98.4%, O=C1/C(=C\c2ccc(O)c(O)c2)SC(=S)N1Cc1ccccc1 97.2%, COc1ccc(C(=O)/C=C2/C(=O)Nc3ccccc32)cc1 95.4%, O=C(Nc1cc(Sc2ccccn2)cc([N+](=O)[O-])c1)c1ccc(Cl)cc1 97.4%, c1ccc(-c2cccc(-c3ccccn3)n2)nc1 89%, CN1CCSc2ccc(C(=O)Nc3cccc(F)c3)cc21 97.8%, Cc1nn(C)cc1C(C)NC(=O)c1cc(COc2ccc(F)c(F)c2)on1 (stereo not given) 93.7%, Oc1ccccc1/C=N/c1c(-c2ccco2)nc2ccccn12 102%, CC(C(=O)NCCc1ccc(F)cc1)N1CCN(Cc2ccccc2)CC1 (stereo not given) 98.5%, COc1ccc(C(=O)/C=C2/C(=O)Nc3ccccc32)cc1OC 97.5%, COC(=O)CNc1c(-c2ccccn2)nc2ccc(Br)cn12 98.7%, C=CCOc1ccc(/C=C2\N=C(C)OC2=O)cc1OC 94.5%, COc1ccccc1C1CC(c2c(-c3ccccc3)c3cc(Cl)ccc3[nH]c2=O)=NN1S(C)(=O)=O (stereo not given) 96.4%, COC(=O)Cn1nc(-c2ccccc2)c2ccccc21 97.3%, COc1ccccc1C(=O)NNC(=O)C(=O)Nc1cccc(Cl)c1C 109%, O=C(NCC(=O)N1CCCC1)c1cccs1 97.2%, COC(=O)Cc1csc(Nc2ccc(F)c(Cl)c2)n1 93.7%, O=C1C2C3C=CC(CO)(O3)C2C(=O)N1c1ccccc1-c1ccccc1 (stereo not given) 109%, COC(=O)c1ccc(/C=C/C(=O)c2ccc(OC)c(OC)c2)cc1 102%, Cn1c(=O)c2ccccc2n(Cc2cccc(F)c2)c1=O 101%, COc1cc(/C=C/C(=O)c2c(O)cc(C)oc2=O)cc(OC)c1O 101%, O=[N+]([O-])c1cc(Cl)ccc1Sc1ccccn1 99%, COc1ccc(NC(=O)CCc2nc(-c3ccccc3F)no2)cc1 97.7%, COc1ccc(-c2nnc(NC(=O)c3ccc(S(=O)(=O)N4COCC4(C)C)cc3)o2)cc1 103%, C/C(CCC12CC3CC(CC(C3)C1)C2)=N\NC(N)=S 96%, C=CCn1cc(/C=C/c2cc[n+](C)cc2)c2ccccc21 97.8%, Cc1ccc(S(=O)(=O)Cc2cc(F)c([N+](=O)[O-])cc2[N+](=O)[O-])cc1 105%, CS(=O)(=O)N1N=C(c2ccco2)CC1c1ccccc1 (stereo not given) 105%, NC(=O)CSCc1c(Cl)cccc1Cl 97.2%, N#C/C(=C\c1c(N2CCCCCC2)nc2ccccn2c1=O)C(=O)NCc1ccco1 95.6%, O=C(OCc1ccco1)c1ccc(S(=O)(=O)N2CCCCC2)cc1 96.1%, O=C(OCC(=O)N1CCN(C(=O)c2ccco2)CC1)c1cc(-c2ccc(Cl)c(Cl)c2Cl)nc2ccccc12 116%, COc1ccc(/C(C)=N/NC(=O)c2ccc(N(C)C)cc2)cc1 101%, O=C(c1ccccc1Br)N1CCN(c2ccccc2)CC1 94.3%, O=C(Nc1nc(-c2ccc(Cl)cc2)cs1)c1cccnc1 99.4%

assay: TOR pathway CIT2 reporter hit retest – S. cerevisiae, GFP fusion, cherry picks, mother/daughter gates, confirmation (AID 2274); settings: S. cerevisiae CIT2-GFP strain, flow cytometry, 3 h; at 10 µM; stronger effect = higher value

GFP response, % of DMSO, inactive:
Cc1ccc(C(=O)NNC(=S)NC(=O)COc2ccccc2)cc1 138%, O=C(OCc1cc(Cl)ccc1OC(F)F)c1ccc([N+](=O)[O-])o1 95.2%, O=C(OCCOc1ccccc1)c1n[nH]c2ccccc12 102%, O=C1C=CC(=O)N1c1ccc(Sc2ccc([N+](=O)[O-])cc2)cc1 79.7%, CCn1c(=O)c(C(=O)Nc2ccsc2C(=O)OC)c(O)c2ccccc21 100%, COCC(=O)Nc1cc([N+](=O)[O-])ccc1C 99.3%, O=C1/C(=C\c2ccc(O)c(O)c2)SC(=S)N1Cc1ccccc1 113%, COc1ccc(C(=O)/C=C2/C(=O)Nc3ccccc32)cc1 98.3%, O=C(Nc1cc(Sc2ccccn2)cc([N+](=O)[O-])c1)c1ccc(Cl)cc1 101%, c1ccc(-c2cccc(-c3ccccn3)n2)nc1 97.8%, CN1CCSc2ccc(C(=O)Nc3cccc(F)c3)cc21 92.1%, Cc1nn(C)cc1C(C)NC(=O)c1cc(COc2ccc(F)c(F)c2)on1 (stereo not given) 97.8%, Oc1ccccc1/C=N/c1c(-c2ccco2)nc2ccccn12 102%, CC(C(=O)NCCc1ccc(F)cc1)N1CCN(Cc2ccccc2)CC1 (stereo not given) 95.2%, COc1ccc(C(=O)/C=C2/C(=O)Nc3ccccc32)cc1OC 95%, COC(=O)CNc1c(-c2ccccn2)nc2ccc(Br)cn12 107%, C=CCOc1ccc(/C=C2\N=C(C)OC2=O)cc1OC 103%, COc1ccccc1C1CC(c2c(-c3ccccc3)c3cc(Cl)ccc3[nH]c2=O)=NN1S(C)(=O)=O (stereo not given) 113%, COC(=O)Cn1nc(-c2ccccc2)c2ccccc21 102%, COc1ccccc1C(=O)NNC(=O)C(=O)Nc1cccc(Cl)c1C 119%, O=C(NCC(=O)N1CCCC1)c1cccs1 104%, COC(=O)Cc1csc(Nc2ccc(F)c(Cl)c2)n1 110%, O=C1C2C3C=CC(CO)(O3)C2C(=O)N1c1ccccc1-c1ccccc1 (stereo not given) 124%, COC(=O)c1ccc(/C=C/C(=O)c2ccc(OC)c(OC)c2)cc1 104%, Cn1c(=O)c2ccccc2n(Cc2cccc(F)c2)c1=O 94.4%, COc1cc(/C=C/C(=O)c2c(O)cc(C)oc2=O)cc(OC)c1O 97.3%, O=[N+]([O-])c1cc(Cl)ccc1Sc1ccccn1 95.9%, COc1ccc(NC(=O)CCc2nc(-c3ccccc3F)no2)cc1 97.2%, COc1ccc(-c2nnc(NC(=O)c3ccc(S(=O)(=O)N4COCC4(C)C)cc3)o2)cc1 98.6%, C/C(CCC12CC3CC(CC(C3)C1)C2)=N\NC(N)=S 89.8%, C=CCn1cc(/C=C/c2cc[n+](C)cc2)c2ccccc21 125%, Cc1ccc(S(=O)(=O)Cc2cc(F)c([N+](=O)[O-])cc2[N+](=O)[O-])cc1 89.7%, CS(=O)(=O)N1N=C(c2ccco2)CC1c1ccccc1 (stereo not given) 106%, NC(=O)CSCc1c(Cl)cccc1Cl 93.9%, N#C/C(=C\c1c(N2CCCCCC2)nc2ccccn2c1=O)C(=O)NCc1ccco1 96.9%, O=C(OCc1ccco1)c1ccc(S(=O)(=O)N2CCCCC2)cc1 102%, O=C(OCC(=O)N1CCN(C(=O)c2ccco2)CC1)c1cc(-c2ccc(Cl)c(Cl)c2Cl)nc2ccccc12 115%, COc1ccc(/C(C)=N/NC(=O)c2ccc(N(C)C)cc2)cc1 104%, O=C(c1ccccc1Br)N1CCN(c2ccccc2)CC1 93.9%, O=C(Nc1nc(-c2ccc(Cl)cc2)cs1)c1cccnc1 95.9%

From PubChem BioAssay
